# hNpr1 antagonist – Natriuretic polypeptide receptor (hNpr1) antagonism - Primary qHTS; Potency, µM (highest dose often 46.3 µM), without a hit: at the top dose activity change, negative = inhibition, hits mostly inhibitors; Atrial natriuretic peptide receptor 1 (Homo sapiens), P16066; 76,000 compounds, 1.6% hits; HEK293 hNpr1 GloSensor cGMP, ANP-stimulated luminescence; calls by dose curve; further: on the % scale 0 is the no-effect control and ±100 the full control effect; nearly all actives have a fitted effect of over 60% in size
#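 Compound pre-incubated 30 min at room temperature on GloSensor-loaded HEK293 cells stably carrying hNpr1 and the pGS-40F cGMP biosensor. Stimulation uses hNppA at 0.1 nM final; luminescence is taken at baseline and 20 min post-agonist.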
# 3T3 cytotox – Cytotoxic Profiling in NIH 3T3 Cell Line of Diverse Libraries Using Quantitative High-Throughput Screening. 94,000 compounds, 4.3% hits. Potency, µM (doses to about 96.7 µM), for the others: top-dose activity change, negative = cytotoxicity, usual class: inhibitors. AID 1345082, 2018. NIH 3T3 viability, CellTiter-Glo ATP luminescence, 48-72 h; further: on the % scale 0 is the no-effect control and ±100 the full control effect; nearly all actives have a fitted effect of over 55% in size
#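 NIH 3T3 cells at 400 cells/well received 23 nL of compound by pintool and were incubated 48 or 72 h at 37 °C. Viability was read as ATP-coupled CellTiter-Glo luminescence.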
# FLuc inh – Firefly luciferase inhibition profiling of diverse chemical library using quantitative high-throughput screening; 76,000 compounds, 2.5% hits; Potency, µM (doses to about 115 µM), usual class: inhibitors; purified P. pyralis luciferase, luminescence, biochemical; Luciferin 4-monooxygenase (Photinus pyralis), P08659; AID 1347043, 2019; further: on the % scale 0 is the no-effect control and ±100 the full control effect; nearly all actives have a fitted effect of over 65% in size
#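 Luminescence read by CCD imager after adding enzyme (10nM final) to wells holding compound, titrated in qHTS. Substrates 10uM each D-luciferin and ATP; buffer 50mM Tris acetate pH 7.5, 10mM Mg acetate, Tween-20, BSA.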
# GPT2 inh – Primary qHTS assay for inhibitors of Glutamate pyruvate transaminase 2 (GPT2) | Alanine aminotransferase 2 (Homo sapiens), Q8TD30 | Recombinant GPT2, coupled pyruvate oxidase/HRP Amplex Red fluorescence | Potency, µM (doses to about 57.7 µM), for inactives: at the top dose activity change, negative = inhibition, most hits filed as inhibitors | 100,000 compounds, 0.25% hits | AID 1671188, 2021; further: on the % scale 0 is the no-effect control and ±100 the full control effect; nearly all actives have a fitted effect of over 60% in size
#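 Recombinant GPT2 (10ng/uL) with 250uM a-KG and 2mM L-alanine, 30 min at room temperature, in HEPES pH 7.5 buffer. Pyruvate detected by pyruvate oxidase/HRP/Amplex Red fluorescence after 30 min in the dark; AOA (50uM) as positive control.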
# HEK293 tox – Cytotoxic Profiling in HEK 293 Cell Line of Diverse Libraries Using Quantitative High-Throughput Screening; 94,000 compounds, 6.6% hits; HEK 293 viability, ATP luminescence (CellTiter-Glo), 48-72 h; Potency, µM (titrated, usually from 115 µM), for the others: top-dose activity change, negative = cytotoxicity, hits mostly inhibitors; further: on the % scale 0 is the no-effect control and ±100 the full control effect; nearly all actives have a fitted effect of over 60% in size
#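 Pintool-delivered compounds were incubated with HEK 293 cells (250 cells/well) at 37 degree Celsius for 48 or 72 hr. ATP-dependent luminescence (CellTiter-Glo) then reported remaining viable cells.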
# NPR1 antag cnf – Natriuretic polypeptide receptor (hNpr1) antagonism - Confirmation. AID 1347044, 2019. shares compounds with hNpr1 antagonist. 1,400 compounds, 76% hits. HEK293 hNpr1 cGMP GloSensor luminescence, ANP-stimulated. Potency, µM (titrated, usually from 57.6 µM), for inactives: at the highest dose activity change, negative = inhibition, most hits filed as inhibitors; calls by dose curve; further: nearly all actives have a fitted effect of over 70% in size
# NPR2 antag – Natriuretic polypeptide receptor (hNpr2) antagonism - Subtype selectivity assay. AID 1347046, 2019. shares compounds with hNpr1 antagonist. Potency, µM (doses to about 57.6 µM), without a hit: at the top dose activity change, negative = inhibition, hits mostly inhibitors. HEK293 hNpr2 GloSensor cGMP luminescence, CNP-stimulated. 1,400 compounds, 67% hits; calls by dose curve; further: nearly all actives have a fitted effect of over 70% in size
# Target sequence (P20594 whole entry, looked up): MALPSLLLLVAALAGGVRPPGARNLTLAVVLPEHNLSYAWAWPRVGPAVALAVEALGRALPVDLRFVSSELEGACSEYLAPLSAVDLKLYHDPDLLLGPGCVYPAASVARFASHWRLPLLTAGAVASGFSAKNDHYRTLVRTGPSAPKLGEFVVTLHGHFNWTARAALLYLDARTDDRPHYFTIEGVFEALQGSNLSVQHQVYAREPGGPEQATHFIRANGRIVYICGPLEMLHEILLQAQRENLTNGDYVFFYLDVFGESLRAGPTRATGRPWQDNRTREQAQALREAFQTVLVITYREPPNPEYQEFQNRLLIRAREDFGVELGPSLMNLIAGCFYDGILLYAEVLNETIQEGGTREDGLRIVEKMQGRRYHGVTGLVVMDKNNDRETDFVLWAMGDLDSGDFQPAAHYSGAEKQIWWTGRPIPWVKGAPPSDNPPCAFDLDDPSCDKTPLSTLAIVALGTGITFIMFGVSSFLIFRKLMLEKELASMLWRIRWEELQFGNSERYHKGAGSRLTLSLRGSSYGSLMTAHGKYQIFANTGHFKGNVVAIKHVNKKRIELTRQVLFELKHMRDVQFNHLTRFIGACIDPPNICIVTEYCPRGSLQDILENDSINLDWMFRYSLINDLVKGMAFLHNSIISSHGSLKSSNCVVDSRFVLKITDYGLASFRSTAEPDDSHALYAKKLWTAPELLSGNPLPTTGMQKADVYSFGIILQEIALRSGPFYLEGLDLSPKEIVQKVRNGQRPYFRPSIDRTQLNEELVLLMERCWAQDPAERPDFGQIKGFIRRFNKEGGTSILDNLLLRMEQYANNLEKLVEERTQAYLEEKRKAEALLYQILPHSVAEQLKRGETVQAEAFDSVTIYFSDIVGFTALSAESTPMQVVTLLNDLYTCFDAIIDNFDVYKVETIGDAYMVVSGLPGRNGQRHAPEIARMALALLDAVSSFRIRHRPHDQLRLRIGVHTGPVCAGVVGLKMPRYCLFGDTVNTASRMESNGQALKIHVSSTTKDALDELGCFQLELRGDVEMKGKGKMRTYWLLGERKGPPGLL
# FLuc counter – Natriuretic polypeptide receptor (hNpr1) antagonism - Confirmation firefly luciferase (FLuc) inhibition counterscreen; shares compounds with hNpr1 antagonist; purified FLuc enzyme, luminescence, Km substrate; Potency, µM (highest dose often 57.6 µM), for inactives: top-dose activity change, negative = inhibition, hits mostly inhibitors; 1,400 compounds, 0.7% hits; further: 0% is about no effect
# GloSensor cGMP – Natriuretic polypeptide receptor (hNpr1) antagonism - Counterscreen GloSensor control cell line. AID 1347051, 2019. 1,400 compounds, 69% hits. shares compounds with hNpr1 antagonist. HEK293 GloSensor cGMP, SNP-stimulated, luminescence. Potency, µM (series often up to 57.6 µM), for the others: top-dose activity change, negative = inhibition, hits mostly inhibitors; calls by dose curve; further: on the % scale 0 is the no-effect control and ±100 the full control effect; nearly all actives have a fitted effect of over 70% in size
# Starred values were filed as active, the others as inactive; i = inactive; ? = inconclusive; nt = not tested or not shown; [ ] = dose if it differs, or a comment. Sampled rows, rich in hits. Any-hit rate of the full collection: about 10%. Unless noted, the call rests on the fitted dose curve; in most records, active means well fitted curve in the direction sought with a large enough effect; inconclusive means small, poorly fitted or top-dose-only effect, or another doubt; inactive means no such curve, though single readings can be large; an effect the other way counts as inactive or inconclusive. Potency means the concentration at half of the fitted maximal effect.
SMILES,hNpr1 antagonist,3T3 cytotox,FLuc inh,GPT2 inh,HEK293 tox,NPR1 antag cnf,NPR2 antag,FLuc counter,GloSensor cGMP
Cc1ccccc1-c1cnc2[nH]cc(CC(=O)NC(C)C)c2c1,28.2µM*,?,i,i,?,31.4µM*,31.4µM*,5.3%[86.2 µM],35.3µM*
CCOC(=O)C1CCN(C(=O)c2ccc3oc(-c4ccncc4)nc3c2)CC1,nt,-22.6%[138 µM],nt,-3.1%[88.5 µM],-22.9%[172 µM],nt,nt,nt,nt
O=C(O)c1cccc(-c2ccc(OC(F)(F)F)cc2)c1,nt,-0.8%[138 µM],nt,i,-23.6%[172 µM],nt,nt,nt,nt
Cc1oc(-c2ccccc2)nc1CN1CCCC(C(=O)NCCc2noc(-c3ccccc3)n2)C1 (centres undefined),12.6µM*,?,i,-7.4%,?,?,?,4.9%,?
COCCCn1c(=O)c(C(=O)N2CCN(C(=O)c3ccc(Cl)nc3)CC2)nc2cccnc21,nt,-22.0%,nt,3.5%,i,nt,nt,nt,nt
O=C(Nc1ccccc1Cl)c1nc2cccnc2n(Cc2ccccc2)c1=O,nt,-7.9%,nt,i,i,nt,nt,nt,nt
O=C(c1cccnc1)N1CCC(c2nnc3n2C(C(=O)N2CCN(c4ncccn4)CC2)CC3)CC1 (centres undefined),nt,i,nt,-2.2%,i,nt,nt,nt,nt
CCOC(=O)[C@H]1C[C@]2(CCCCN(CCO)C2=O)N(C(=O)c2cccc(OC)c2)[C@H]1c1ccco1,nt,?,nt,nt,-19.9%,nt,nt,nt,nt
COc1cccc(CCC(=O)N2CCC(n3cc(-c4nc(-c5ccccc5)no4)nn3)C2)c1 (centres undefined),14.1µM*,?,?,-8.3%,?,21.7µM*,24.3µM*,-28.6%,21.7µM*
O=C1NC2(CCN(C(=O)c3ccccn3)CC2)COc2ccccc21,?,2.6%[138 µM],i,-6.0%[88.5 µM],-14.6%[172 µM],?,25µM*,-14.4%[86.2 µM],11.9%[86.2 µM]
COc1ccc(-c2noc(CC3CCN(C(=O)CCCc4ccccc4)CC3)n2)cc1,?,?,i,i,28.2µM*,17.2µM*,19.3µM*,-5.5%,19.3µM*
O=C1NC2(CCN(C(=O)c3ccccn3)CC2)Oc2ccccc21,0.0%[70.6 µM],1.1%[138 µM],i,i,-5.2%[172 µM],nt,nt,nt,nt
N#Cc1cccc(C(=O)NC2CCN(c3cc(-c4ccc(F)cc4)[nH]n3)CC2)c1,-22.7%,?,i,-10.6%,?,nt,nt,nt,nt
OCC1CCCN(c2ccc(-c3nc(-c4cccc(C(F)(F)F)c4)no3)cn2)C1 (centres undefined),14.1µM*,?,i,-9.9%,-29.0%,13.7µM*,17.2µM*,?,17.2µM*
Cn1ccc(NC(=O)[C@@H]2C[C@@H](c3ccc(F)cc3)N(Cc3ccccc3)C2)n1,35.5µM*,?,i,2.8%[88.5 µM],50.1µM*,39.6µM*,35.3µM*,3.4%[86.2 µM],35.3µM*
O=C(COc1ccccc1)c1ccc2c(c1)N(CCCC(=O)N1CCCC1)C(=O)CO2,-9.6%,-22.6%,i,i,?,nt,nt,nt,nt
Cc1cc(=O)n(CC(=O)Nc2ccc(Br)cc2F)c(N2CCc3ccccc3C2)n1,?,?,i,4.7%,?,-29.0%,?,0.4%,-16.0%
COc1ccc(C(=O)N2CCC3(CC2)N=C(c2ccc(Cl)cc2)NO3)cc1F,10µM*,-25.6%,i,i,?,19.3µM*,19.3µM*,-4.6%,21.7µM*
COc1nccc(N2CCC(CC(=O)NCc3ccccc3F)CC2)n1,?,?,i,-5.8%,?,?,?,2.6%,?
O=C(c1cccc(F)c1)N1CCC(n2cc(-c3nc(-c4ccccc4)no3)nn2)C1 (centres undefined),-4.9%,?,i,i,?,nt,nt,nt,nt
CC(NC(=O)C1CCN(C(=O)c2ncn3c2COC(c2ccc(F)cc2)C3)CC1)c1ccc(F)cc1 (centres undefined),3.9%,i,i,i,9.7%,nt,nt,nt,nt
CCN(CC)C(=O)N1CC(Oc2ccc(-c3nc(C)no3)cc2)C1,15.8µM*,?,i,-4.3%,?,24.3µM*,?,0.0%,?
Cc1noc(-c2cn(C3CCCN(C(=O)c4ccc(Cl)s4)C3)nn2)n1 (centres undefined),-12.4%,-20.3%,i,i,-4.5%,nt,nt,nt,nt
COCC(=O)NC1CCN(c2ccc3nnc(-c4ccccc4)n3n2)C1 (centres undefined),nt,?,nt,nt,-5.0%[172 µM],nt,nt,nt,nt
COc1ccccc1C(=O)NC1CCN(c2cc(C(F)(F)F)nc(C)n2)CC1,?,?,i,3.5%,?,?,-28.7%,3.2%,?
O=C(c1cc(-c2ccccc2)n[nH]1)N1CCCC(Cc2noc(-c3cnccn3)n2)C1 (centres undefined),2.1%,-3.4%,i,i,-12.1%,nt,nt,nt,nt
CCc1ccc(NC(=O)C2CCN(c3cc(C(F)(F)F)ncn3)CC2)cc1,7.94µM*,?,i,i,?,10.9µM*,10.9µM*,-0.9%,9.68µM*
O=C(NCc1cccs1)c1noc(-c2ccc(F)cc2)n1,-2.4%,?,?,i,?,nt,nt,nt,nt
COc1ccc(CC(=O)N2CCC(Cc3nc(-c4ccccc4)no3)CC2)cc1,7.08µM*,11.2µM*,i,i,14.1µM*,9.68µM*,12.2µM*,-0.3%,10.9µM*
FC(F)(F)c1ccc(N2C3CCC2CN(Cc2cccc(-c4cccnc4)c2)C3)cc1,nt,-20.5%,nt,-3.8%,?,7.69µM*,9.68µM*,-0.8%,6.11µM*

# Assay outcomes (PubChem BioAssay)
